Measurements as given in PubChem BioAssay AID2242 (National Center for Advancing Translational Sciences (NCATS), 2010).
Among all 200,000 compounds or so, about 720 (0.36%) were called active. About 8% were inconclusive and are not listed. The call rests on the fitted dose curve; in most records, active means well fitted activation curve with a large enough effect; inconclusive means small, poorly fitted or top-dose-only effect, or effect the other way, or another doubt; inactive means flat fitted curve, though single readings scatter. This is one part of the list.

target: Lysosomal alpha-glucosidase (Homo sapiens) (UniProt P10253); assay: qHTS Assay for Activators of Human alpha-Glucosidase as a Potential Chaperone Treatment of Pompe Disease; conditions: purified enzyme, 4-MU-alpha-glucoside fluorescence, 20 min; series mostly up to 76.9 µM; further: nearly all actives have a fitted effect of over 80% in size
Outline: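 Fluorogenic assay, 4 nM enzyme, 400 uM 4-methylumbelliferyl-[…], pH 5.0 citrate/phosphate buffer with 0.005% Tween-20, compounds up to 77 uM, 20 min at room temperature. NaOH/glycine stop, Ex 365/Em 440 nm; AC50 from Hill fits.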
Potency means the concentration at half of the fitted maximal effect.

Potency, active:
Nc1c(C(=O)NCCN2CCOCC2)c2nc3ccccc3nc2n1-c1cccc(F)c1 35.5 µM
CCSc1ccc(-c2nn(-c3ccccc3)cc2/C=C(/C#N)C(=O)NCCCOC)cc1 35.5 µM
CCC(NC(=O)OC(C)(C)C)C(=O)Oc1ccc2c3c(c(=O)oc2c1)CCC3 (centres undefined) 35.5 µM
CCc1c(C)c2cc(Cl)c(O)c(CN(C)C)c2oc1=O 31.6 µM
CCOC(=O)c1c(N)n(CCOC(=O)c2cccs2)c2nc3ccccc3nc12 31.6 µM
CCCCCn1c(=O)c(-c2nc3ccccc3[nH]2)c(O)c2ccccc21 39.8 µM
CC(C)N(C(=O)COC(=O)c1cc(Cl)cc(Cl)c1N)C(C)C 35.5 µM
O=C(c1cc2c(=O)n3ccccc3nc2s1)N1CCc2ccccc2C1 44.7 µM
CCCCNC(=O)CCC(=O)Nc1ccc2nc(N3CCCCC3)cc(C)c2c1 25.1 µM
COC(=O)C1=CN(Cc2cccs2)C=C(C(=O)OC)C1c1cccc(Cl)c1 35.5 µM
CSCCC(NC(C)=O)C(=O)Oc1ccc2c3c(c(=O)oc2c1)CCCC3 (centres undefined) 35.5 µM
CCN(CC)CCNC(=O)c1ccc2c(=O)n(CCc3ccccc3)c(=O)[nH]c2c1 35.5 µM
Nc1c(C(=O)NCC2CCCO2)c2nc3ccccc3nc2n1-c1ccccc1 (centres undefined) 35.5 µM
Clc1ccc(/C=C/c2nc3ccccc3[nH]2)c(Cl)c1 35.5 µM
CCCOc1cc(N(CC)CC)ccc1/C=C(/C#N)c1nc2ccc(C)cc2[nH]1 35.5 µM
COc1ccc(-c2n[nH]c(C(F)(F)F)c2-c2cc3ccccc3o2)c(O)c1 35.5 µM
Nc1c(C(O)(C(F)(F)F)C(F)(F)F)ccc2ccccc12 35.5 µM
COC(=O)C1=CN(C)C=C(C(=O)OC)C1c1ccccc1Cl 31.6 µM
COC(=O)c1ccc2c(=O)n(CCCCCC(=O)NCc3ccccn3)c(=O)[nH]c2c1 31.6 µM
COCCn1c(=O)[nH]c2cc(C(=O)NC(C)C)ccc2c1=O 35.5 µM
Cc1cc(=O)oc2cc(OC(=O)CCN3C(=O)c4ccccc4C3=O)ccc12 25.1 µM
CCCc1cc(=O)oc2c(CN3CCN(C)CC3)c(O)c(Cl)cc12 35.5 µM
CCN1CCN(C(c2cc3cc4c(cc3[nH]c2=O)OCO4)c2nnnn2C(C)(C)CC)CC1 (centres undefined) 39.8 µM
CCc1c(C)c2ccc(O)c(CN(C)C)c2oc1=O 35.5 µM
COC(=O)C1=CNC=C(C(=O)OC)C1c1cccc(OC)c1 31.6 µM
Cc1cc(=O)oc2c(CN(CC(C)C)CC(C)C)c(O)ccc12 31.6 µM
Cc1c(C)c2cc(Cl)c(O)c(CN3CCN(C)CC3)c2oc1=O 25.1 µM
CN(C)c1oc(-c2cccs2)nc1C#N 39.8 µM
c1ccc2c(N3CCOCC3)nc(N3CCOCC3)nc2c1 28.2 µM
O=[N+]([O-])c1cccc(Nc2c3ccccc3nc3ccccc23)c1 28.2 µM
CSc1nnc(-c2cc3c(s2)-c2ccccc2CC3)o1 35.5 µM
CN1C(=O)c2ccccc2N(C)C1c1ccccc1Cl (centres undefined) 39.8 µM
CCc1cc2c(CN3CCN(C)CC3)cc(=O)oc2cc1O 35.5 µM
Cc1cc(-n2c(=O)c(C#N)cc3c(=O)n4ccccc4nc32)no1 35.5 µM
COC(=O)C1=CN(C(C)C)C=C(C(=O)OC)C1c1cccc(OC)c1 28.2 µM
CCc1cc(=O)oc2c(C)c(O)c(CN(C)C)cc12 35.5 µM
CCSc1ccc(-c2nn(-c3ccccc3)cc2/C=C(/C#N)C(=O)NC)cc1 25.1 µM
COCCNC(=O)c1c(N)n(CCCn2ccnc2)c2nc3ccccc3nc12 35.5 µM
Cc1ccc(N2N=C(c3ccc(F)cc3)CC2c2ccco2)cc1 (centres undefined) 28.2 µM
COc1cccc(-c2cc3nc(-c4ccccc4)cc(N4CCC5(CC4)OCCO5)n3n2)c1 39.8 µM
CCN1CCN(C(=O)c2cc3c(=O)n4ccccc4nc3n2Cc2ccccc2)CC1 31.6 µM
COC(=O)CNC(=O)COC(=O)c1cc(Cl)cc(Cl)c1N 39.8 µM
CCC(N=c1cc(-c2ccc(OC)cc2)oc2ccc(C)cc12)C(=O)O (centres undefined) 31.6 µM
CCOC(=O)c1cc2c(=O)n3ccccc3nc2n(CCOC)c1=NC(=O)C(C)(C)C 35.5 µM
COc1ccc(CNc2oc(-c3cccc4ccccc34)nc2C#N)cc1 28.2 µM
COC(=O)C1=CN(CCCN2CCCC2=O)C=C(C(=O)OC)C1c1cccs1 39.8 µM
Cc1c(CCC(=O)O)c(=O)n2c([nH]c3ccccc32)c1C#N 35.5 µM
CC(=O)Oc1ccc2cc(-c3nc4ccccc4n3C)c(=O)oc2c1 35.5 µM
N#Cc1c(N)n(CCNC(=O)c2ccccc2)c2nc3ccccc3nc12 7.94 µM
CCC(=O)N1N=C(c2ccc(NS(=O)(=O)CC)cc2)CC1c1ccc(C)cc1 (centres undefined) 35.5 µM
Cc1c2c(n3c(nc4ccccc43)c1C#N)N(CCCN(C)C)CC2 35.5 µM
O=C(NC1CCC(O)CC1)c1cc(-c2ccco2)nc2ccccc12 (centres undefined) 39.8 µM
c1ccc(Cn2c(-c3ccco3)nc3nc4ccccc4nc32)cc1 35.5 µM
Cc1cc(C)n(-c2nc3ccccc3[nH]c2=O)n1 39.8 µM
COc1cccc(-c2nc(N3CCN(Cc4ccccc4)CC3)c3ccccc3n2)c1O 39.8 µM
Cc1cc(-c2nc3cccnc3s2)ccc1NS(=O)(=O)c1ccc2c(c1)OCCO2 35.5 µM
Cc1cc(N2CCOCC2)nc2cc(O)ccc12 28.2 µM
Cc1cc(=O)oc2cc(OC(=O)c3ccccc3)ccc12 25.1 µM
COc1ccc2cc3cc(C(=O)NCc4ccco4)oc3nc2c1 31.6 µM
Cc1nc2ccc(S(=O)(=O)Nc3ccc(-c4nc5cccnc5s4)cc3)cc2s1 35.5 µM
CC(C)n1c(=NC(=O)c2ccco2)c(C#N)cc2c(=O)n3ccccc3cc21 31.6 µM
COCCN1C=C(C(=O)OC)C(c2ccccc2C(F)(F)F)C(C(=O)OC)=C1 35.5 µM
CCNc1cc2oc(=O)c(CN3CCOCC3)c(C)c2cc1C 31.6 µM
CCOC(=O)c1cc2c(=O)n3ccccc3nc2n(CCCOC)c1=NC(C)=O 35.5 µM
COCCCNC(=O)CCC(=O)Nc1ccc2nc(N3CCOCC3)cc(C)c2c1 28.2 µM
CSc1nc2oc3c(c2c2nncn12)CC(C)(C)SC3 39.8 µM
CC1CCCN(CCCNC(=O)c2coc3nc4ccccc4nc23)C1 (centres undefined) 22.4 µM
Cc1c(Cc2ccccc2)c(=O)oc2c(CN(C)C)c(O)c(Cl)cc12 35.5 µM
COc1ccc(OC)c(C=Nc2ccccc2-c2nc3ccccc3[nH]2)c1 28.2 µM
CCNc1nc2nc3ccc(C)cn3c(=O)c2cc1C(=O)NCC1CCCO1 (centres undefined) 35.5 µM
CCc1cc(=O)n2c([nH]c3ccccc32)c1C#N 28.2 µM
Cn1c(C(=O)N2CCc3ccccc3C2)cc2c(=O)n3ccccc3nc21 31.6 µM
Cc1cc(=O)oc2cc(OC(=O)c3nn(C(C)C)c(=O)c4ccccc34)ccc12 35.5 µM
COCCn1c(N)c(C(=O)NCC2CCCO2)c2nc3ccccc3nc21 (centres undefined) 35.5 µM
c1ccc(CCNc2ccnc3cc4ccccc4cc23)cc1 22.4 µM
CCN1C=C(C(=O)OC)C(c2cccc(C)c2)C(C(=O)OC)=C1 35.5 µM
O=C(c1cc2c(=O)n3ccccc3nc2s1)N1CCN(Cc2ccc3c(c2)OCO3)CC1 35.5 µM
CCCOc1ccccc1C1C(C(=O)OC)=CN(C(C)C)C=C1C(=O)OC 39.8 µM
CC(C)Nc1oc(-c2cccc3ccccc23)nc1C#N 35.5 µM
CCCCN(C)C(=O)CCC(=O)Nc1ccc2nc(N3CCOCC3)cc(C)c2c1 39.8 µM
O=c1oc2c(CN3CCOCC3)c(O)c(Cl)cc2c2c1CCCC2 31.6 µM
CC1=C(C#N)C(c2cccnc2)C2=C(CCCC2=O)N1 (centres undefined) 25.1 µM
Cc1c(O)ccc2c(CN3CCN(CCO)CC3)cc(=O)oc12 35.5 µM
Cn1c(-c2cc3ccc(OC(=O)C(C)(C)C)cc3oc2=O)nc2ccccc21 39.8 µM
N#Cc1c(C(F)(F)F)cc(-c2ccccc2)[nH]c1=O 35.5 µM
CC(C)CCNc1nc(-c2ccco2)c2c(c1C#N)CCCC2 31.6 µM
CCOCCCn1c(=NC(C)=O)c(C#N)cc2c(=O)n3cccc(C)c3nc21 31.6 µM
COc1ccc2cc3cc(C(=O)NC(C)C)oc3nc2c1 28.2 µM
CCOP(=O)(OCC)c1nc(-c2cccc3ccccc23)oc1NCc1ccc(OC)cc1 35.5 µM
Cc1cc(NCCCO)n2c(nc3ccccc32)c1C#N 35.5 µM
CCOC(=O)C1=C(C)NC2=C(C(=O)CCC2)C1c1cn(Cc2ccc(Cl)cc2Cl)nc1-c1ccccc1 (centres undefined) 31.6 µM
Clc1ccc(-c2nc3ncccn3c2Cl)cc1 22.4 µM
O=C(O)CCn1cc(C2CC(c3ccccc3)=NN2c2ccccc2)c(-c2ccccc2)n1 (centres undefined) 31.6 µM
COc1ccccc1[C@@H]1C(c2cccc(Cl)c2)=NN(c2ccc(Br)cc2)[C@H]1C(=O)N1CCOC1=O 31.6 µM
N#Cc1c(-c2cccc(Br)c2)cc(-c2ccco2)[nH]c1=O 39.8 µM
COCCn1c(N)c(C(=O)OCc2ccccc2)c2nc3ccccc3nc21 31.6 µM
Cc1ccc2c(c1)c1ncnc(N3CCC4(CC3)OCCO4)c1n2C 39.8 µM
CN(C)Cc1c(O)c(Cl)cc2c3c(c(=O)oc12)CCCC3 35.5 µM
Cc1cccn2c(=O)c3cc(C#N)c(=O)n(Cc4cccnc4)c3nc12 3.98 µM
